For some of these results: Results with a measured potency or affinity are listed apart. Active and inactive are the calls of the source.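 How the source made its calls, unless noted: active means calcium signal cut by more than 3 SD below the full-agonist control yet still positive, in both repeats and the earlier primary screen; inactive means the rest.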

For experiment [1], the system named is TRPC4 beta (transient receptor potential cation channel C4), mouse. As to the kind of experiment: activators of mouse TRPC4 channel, confirmation, cell-based, Fluo4 calcium, HEK293 TRPC4beta/mu-opioid, duplicates, 10 µM (AID 2426;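 active means fluorescence ratio normalized to control raised more than 50% in primary screen plus both repeat runs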). As to conditions: Fluo4 calcium fluorescence, at 10 µM; active compounds read high.
The test system of experiment [2] is transient receptor potential cation channel C4 beta (TRPC4), mouse. As to the kind of experiment: activators of mouse TRPC4 channel, confirmation, cell-based, second round, Fluo4, HEK293 TRPC4beta/mu-opioid, 1 µM (AID 2461;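 active means primary screen active and over 50% activation in each of two duplicate runs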). To be noted: Fluo4 calcium fluorescence, at 1 µM; active compounds read high.
The test system of experiment [3] is TRPC4 (transient receptor potential cation channel C4 beta), mouse. As to the kind of experiment: positive allosteric modulators of mouse TRPC4, confirmation, cell-based, second round, Fluo-4, HEK293 TRPC4beta/mu-opioid, 1 µM (AID 2554;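 active means primary screen hit whose fluorescence ratio, in both repeats, exceeds the weak agonist control mean by 3 SD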). To be noted: DAMGO EC20, Fluo-4 calcium flux, at 1 µM; active compounds read high. For orientation: Calcium assays in cells follow changes in intracellular calcium, usually with a dye or a luminescent sensor.

Experiment [4] deals with TRPC4 beta (transient receptor potential cation channel C4), mouse. As to the kind of experiment: positive allosteric modulators of mouse TRPC4, confirmation, cell-based, Fluo-4, HEK293 TRPC4beta/mu-opioid (AID 2555;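 active means primary screen hit whose calcium fluorescence ratio, in both repeats, exceeds the weak agonist control mean by 3 SD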). To be noted: DAMGO EC20, Fluo-4 calcium flux, at 10 µM; active compounds read high.
In experiment [5] the target is Short transient receptor potential channel 4 (Mus musculus) (UniProt Q9QUQ5). As to the kind of experiment: inhibitors of mouse TRPC4 channel, confirmation, cell-based, Fluo4, HEK293 TRPC4beta/mu-opioid (AID 2636). To be noted: DAMGO, Fluo4 calcium flux, at 10 µM; active compounds read high.
Chain of Short transient receptor potential channel 4 (Mus musculus) (Q9QUQ5 whole entry, looked up): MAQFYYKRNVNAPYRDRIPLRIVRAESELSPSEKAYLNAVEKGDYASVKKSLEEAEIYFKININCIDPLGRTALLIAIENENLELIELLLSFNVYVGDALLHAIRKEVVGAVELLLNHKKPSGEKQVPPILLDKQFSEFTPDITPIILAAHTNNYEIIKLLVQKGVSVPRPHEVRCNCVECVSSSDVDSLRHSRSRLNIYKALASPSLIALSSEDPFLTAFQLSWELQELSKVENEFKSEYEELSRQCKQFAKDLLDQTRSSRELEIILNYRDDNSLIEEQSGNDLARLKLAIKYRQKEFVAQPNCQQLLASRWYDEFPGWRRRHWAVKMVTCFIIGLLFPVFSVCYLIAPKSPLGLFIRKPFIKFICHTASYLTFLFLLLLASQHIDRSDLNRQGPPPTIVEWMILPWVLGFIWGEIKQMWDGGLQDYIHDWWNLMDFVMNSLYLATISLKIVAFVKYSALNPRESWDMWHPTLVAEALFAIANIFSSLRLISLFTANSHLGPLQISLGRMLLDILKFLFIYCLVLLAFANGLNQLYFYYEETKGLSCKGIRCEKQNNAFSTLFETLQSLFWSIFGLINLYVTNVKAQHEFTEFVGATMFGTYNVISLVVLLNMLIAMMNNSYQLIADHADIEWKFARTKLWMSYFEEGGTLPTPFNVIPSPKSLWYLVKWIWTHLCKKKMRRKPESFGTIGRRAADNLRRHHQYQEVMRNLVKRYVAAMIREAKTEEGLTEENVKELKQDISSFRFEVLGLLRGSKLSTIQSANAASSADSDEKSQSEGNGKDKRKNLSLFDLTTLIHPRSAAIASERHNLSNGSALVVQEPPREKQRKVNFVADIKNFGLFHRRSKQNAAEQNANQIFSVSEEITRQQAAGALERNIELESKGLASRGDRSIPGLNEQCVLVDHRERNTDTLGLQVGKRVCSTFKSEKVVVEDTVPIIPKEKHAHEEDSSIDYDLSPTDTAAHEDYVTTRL
Experiment [6] has the same target. Briefly: inhibitors of mouse TRPC4 channel, confirmation, cell-based, second round, Fluo4, HEK293 TRPC4beta/mu-opioid, 1 µM (AID 2637;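 active means calcium signal ratio cut to more than 3 SD under the fully stimulated control mean yet still positive, in both repeats and the primary screen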). To be noted: Fluo4 calcium flux, DAMGO, at 1 µM; active compounds read high.
Experiment [7] shares this target. Briefly: mouse TRPC4 channel activators, dose response, cell-based, HEK293 TRPC4/mu-opioid, Fluo-4 calcium (AID 434937;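 active means primary screen activator hit with a dose response curve and TRPC4 channel activation at any tested dose; inactive means no activation, no dose response, or not a primary hit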).
Experiment [8] has the same target. As to the kind of experiment: TRPC4 positive allosteric modulators, dose response, cell-based, HEK293 TRPC4/mu-opioid, Fluo-4 calcium, EC20 DAMGO (AID 434941;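 active means earlier screen potentiator hit that boosts the TRPC4 ion channel at some dose, with a dose response; inactive means no potentiation, no dose response, or not a prior hit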;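 further: calcium entry triggered by an EC20 dose of DAMGO at the co-expressed mu-opioid receptor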).
Experiment [9] has the same target. As to the kind of experiment: mouse TRPC4 channel inhibitors, dose response, cell-based, HEK293 TRPC4/mu-opioid, Fluo-4 calcium (AID 434942;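 active means primary screen inhibitor hit that blocks the TRPC4 channel at some tested dose, yielding a dose curve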).
Experiment [10] concerns the target Short transient receptor potential channel 6 (Mus musculus) (UniProt Q61143). Briefly: inhibition of mouse TRPC6 channel, confirmation, selectivity assay for TRPC4 inhibitor project, cell-based, HEK293, membrane potential dye, duplicate (AID 434948;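 active means active in primary screen and both duplicates, each dropping signal beyond three positive-control SD with fluorescence still positive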). As to conditions: HEK293 TRPC6, membrane potential dye fluorescence, at 10 µM, stimulated with maximal-effect acetylcholine; active compounds read high.

Experiment [11] shares this target. As to the kind of experiment: activation of mouse TRPC6 channel, confirmation, selectivity assay for TRPC4 activator project, cell-based, HEK293, membrane potential dye, duplicate (AID 434950;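 active means membrane potential signal rise above negative control mean plus 3 SD in both duplicates, also active in the earlier TRPC4 screen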). As to conditions: HEK293 TRPC6, membrane potential fluorescence, at 10 µM; active compounds read high.
The target is the same in experiment [12]. Briefly: TRPC6 potentiation by TRPC4 potentiator hits, confirmation, selectivity assay for TRPC4 potentiator project, HEK293 cells, membrane potential dye, duplicate (AID 434952;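 active means compound raising the membrane signal above positive-control mean plus 3 SD in both repeats, and a primary screen hit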). To be noted: HEK293 TRPC6, membrane potential dye fluorescence, at 10 µM, maximal acetylcholine added after compound; active compounds read high.
For experiment [13], the target named is Short transient receptor potential channel 4 (Mus musculus) (UniProt Q9QUQ5). Briefly: calcium flux activators in TRPC4/5HT1a cells, counter-screen for TRPC4 activator project, cell-based, second counter screen, HEK293 TRPC4/5HT1a, Fluo-4 (AID 434977;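 active means calcium signal rise above buffer-control mean plus 5 SD in both duplicates, and also a hit in the primary screen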). To be noted: Fluo-4 calcium flux, at 10 µM; active compounds read high.
A short description of experiment [14]: calcium flux inhibitors in TRPC4/5HT1a cells, confirmation, counter-screen for TRPC4 inhibitor project, cell-based, second counter screen, HEK293 TRPC4/5HT1a, Fluo-4 (AID 434978;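 active means primary screen active whose calcium signal fell more than 3 SD beyond the full-serotonin control mean in both duplicate plates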;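 further: serotonin given first at submaximal then at maximal dose after compound preincubation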). To be noted: Fluo-4 calcium flux, at 10 µM, serotonin added to trigger calcium flux; active compounds read high.
For experiment [15], the system named is TRPC4 (mouse), co-expressed with 5HT1a in HEK293. As to the kind of experiment: calcium flux potentiators in TRPC4/5HT1a cells, confirmation, counter-screen for TRPC4 potentiator project, cell-based, second counter screen, HEK293 TRPC4/5HT1a, Fluo-4 (AID 434979;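 active means signal rise over 3 SD above mean of control wells given weak agonist, in both repeats and first screen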). To be noted: Fluo-4 calcium flux, at 10 µM, serotonin added at its EC20 dose; active compounds read high.

A short description of experiment [16]: calcium flux activation in mu-opioid HEK293 cells, confirmation, counter-screen for TRPC4 activator project, cell-based, HEK293 mu-opioid receptor line (AID 449723;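 active means hit in primary screen, with calcium signal over 5 SD above buffer well mean in both duplicates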;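 further: counter screen cells carry the mu-opioid receptor alone and lack TRPC4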). To be noted: Fluo-4 calcium fluorescence, at 10 µM; active compounds read high.
Experiment [17] in a line: calcium flux enhancement in mu-opioid HEK293 cells, confirmation, counter-screen for TRPC4 allosteric potentiator project, cell-based, HEK293 mu-opioid receptor line (AID 449724;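 active means calcium signal rise more than 3 SD above the low-dose agonist control mean, in both duplicate plates and the primary screen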;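 further: HEK293 cells carrying mu-opioid receptor only with no TRPC4 channel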). As to conditions: Fluo-4 calcium flux, at 10 µM, compound added before EC20 DAMGO stimulus; active compounds read high.

Chain of Short transient receptor potential channel 6 (Mus musculus) (Q61143 whole entry, looked up): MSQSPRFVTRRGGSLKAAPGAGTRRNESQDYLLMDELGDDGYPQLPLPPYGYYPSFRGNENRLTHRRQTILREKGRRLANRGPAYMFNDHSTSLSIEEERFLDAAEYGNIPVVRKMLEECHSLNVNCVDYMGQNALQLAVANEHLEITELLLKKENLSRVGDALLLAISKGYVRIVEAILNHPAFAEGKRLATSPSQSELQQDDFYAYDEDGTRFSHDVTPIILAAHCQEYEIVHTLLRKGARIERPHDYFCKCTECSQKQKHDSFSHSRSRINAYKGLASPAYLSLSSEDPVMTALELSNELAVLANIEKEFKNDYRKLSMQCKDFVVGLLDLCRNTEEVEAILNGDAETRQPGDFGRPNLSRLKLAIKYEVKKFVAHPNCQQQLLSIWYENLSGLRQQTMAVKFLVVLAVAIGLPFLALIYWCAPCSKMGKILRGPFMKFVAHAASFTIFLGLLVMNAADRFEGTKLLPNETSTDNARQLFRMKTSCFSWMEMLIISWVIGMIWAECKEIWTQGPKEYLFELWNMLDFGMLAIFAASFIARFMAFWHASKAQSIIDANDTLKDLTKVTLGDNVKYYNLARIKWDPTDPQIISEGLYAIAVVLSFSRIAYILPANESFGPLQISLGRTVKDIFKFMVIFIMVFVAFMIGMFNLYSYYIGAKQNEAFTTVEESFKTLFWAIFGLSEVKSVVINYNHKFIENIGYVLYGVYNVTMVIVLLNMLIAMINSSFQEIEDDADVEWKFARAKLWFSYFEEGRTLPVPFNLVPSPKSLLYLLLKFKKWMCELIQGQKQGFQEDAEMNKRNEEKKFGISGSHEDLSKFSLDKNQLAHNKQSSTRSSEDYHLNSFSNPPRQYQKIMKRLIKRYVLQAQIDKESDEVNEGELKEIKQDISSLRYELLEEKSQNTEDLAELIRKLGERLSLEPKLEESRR

In the case of `CC(Sc1nc2sc3c(c2c(=O)n1-c1ccccc1)CCCC3)C(=O)O` (stereo not drawn), the outcome in [1], in experiment [2], in [3], in experiment [5], in experiment [6] and in experiment [7] was inactive. In addition, the outcome in experiment [8], in experiment [9], in experiment [10], in experiment [11], in experiment [12] and in experiment [13] was inactive. Besides, the result in experiment [14], in experiment [16] and in [17] was inactive. The potentiation was 12% (active) in experiment [4] and 22.2% (active) in experiment [15].

As to `CC1=NN(C(=O)COc2ccc(C)c(C)c2)C(O)(c2ccc(Cl)cc2)C1` (stereo not drawn), the outcome in experiment [1], in experiment [2], in experiment [3], in experiment [4], in [5] and in [6] was inactive. In addition, the outcome in experiment [7], in experiment [8], in experiment [9], in [10], in experiment [11] and in experiment [12] was inactive. Moreover, the result in experiment [13], in experiment [14], in [15], in [16] and in [17] was inactive.

As for `CC(C)Oc1cccc(C(=O)NC(=S)Nc2ccc(N3CCN(C)CC3)cc2)c1`, the outcome in experiment [1], in [2], in experiment [3], in experiment [4], in experiment [5] and in experiment [6] was inactive. Moreover, the result in experiment [7], in [8], in [9], in experiment [10], in experiment [11] and in experiment [12] was inactive. Moreover, the outcome in experiment [13], in experiment [14], in experiment [16] and in experiment [17] was inactive. Besides, the potentiation in experiment [15] was 16.6% (active).

`Cc1ccc(C[n+]2cccc(-c3ccccc3)c2)c(C)c1`: the result in experiment [1], in experiment [2], in experiment [3], in experiment [4], in [5] and in [6] was inactive. Further, the outcome in [7], in [8], in [9], in [10], in experiment [11] and in experiment [12] was inactive. In addition, the outcome in [13], in experiment [14], in [15], in experiment [16] and in [17] was inactive.

With `Cc1cc(C)c(S(=O)(=O)N2CCN(C)CC2)c(C)c1`, the outcome in experiment [1], in [2], in experiment [4], in experiment [5], in [6] and in [7] was inactive. Besides, the outcome in [8], in experiment [9], in [10], in experiment [11], in experiment [12] and in experiment [13] was inactive. For the same compound, the result in experiment [14], in experiment [16] and in experiment [17] was inactive. Further, the potentiation in experiment [3] is 9% (active); in experiment [15], 12.4% (active).

As to `Oc1c(Br)cc(C2N=C(c3ccccc3Cl)NO2)cc1Br` (stereo not drawn), the outcome in experiment [1], in [2], in experiment [3], in experiment [4], in [5] and in experiment [6] was inactive. For the same compound, the result in [7], in experiment [8], in experiment [9], in [10], in experiment [11] and in experiment [12] was inactive. In addition, the result in [13], in [14], in experiment [15], in [16] and in [17] was inactive.

Regarding `CN(C)CCOc1ccc2ccccc2c1`, the result in experiment [1], in experiment [2], in experiment [5], in experiment [6], in experiment [7] and in experiment [8] was inactive. Besides, the outcome in [9], in [10], in experiment [11], in experiment [12], in [13] and in [14] was inactive. In addition, the result in [16] and in experiment [17] was inactive. Moreover, the potentiation in [3] is 8% (active); in [4], 14% (active); in experiment [15], 19.8% (active).

In the case of `CCOC(=O)c1sc2c(c1C)c(=O)n(CCO)c(=O)n2Cc1ccccc1`, the result in experiment [1], in experiment [2], in experiment [3], in experiment [4], in experiment [5] and in experiment [6] was inactive. The result in experiment [7], in experiment [8], in [9], in experiment [10], in [11] and in [12] was inactive. In addition, the outcome in [13], in experiment [14], in experiment [15], in experiment [16] and in experiment [17] was inactive.

Turning to `CCOC(=O)CCSc1nc(C)cc(C(F)(F)F)c1C#N`, the outcome in experiment [1], in [2], in [3], in [4], in experiment [5] and in experiment [6] was inactive. Also, the result in [7], in [8], in experiment [9], in experiment [10], in experiment [11] and in experiment [12] was inactive. The result in [13], in experiment [14], in experiment [15], in [16] and in experiment [17] was inactive.

Turning to `CN1CCN(NC(=O)c2cccc(Br)c2)CC1`, the result in experiment [1], in experiment [2], in experiment [5], in experiment [6], in [7] and in experiment [8] was inactive. In addition, the outcome in experiment [9], in experiment [10], in experiment [11], in experiment [12], in experiment [13] and in experiment [14] was inactive. Besides, the outcome in experiment [16] and in experiment [17] was inactive. Also, the potentiation in experiment [3] is 8% (active); in [4] it was 18% (active); in experiment [15], 21.8% (active).

Take `CN(C(=O)COC(=O)c1sc2ccccc2c1Cl)C1CCCCC1`: the result in [1], in [2], in [3], in [5], in [6] and in experiment [7] was inactive. Besides, the outcome in experiment [8], in experiment [9], in [10], in experiment [11], in [12] and in [13] was inactive. Moreover, the result in [14], in experiment [16] and in [17] was inactive. In addition, the figures for the potentiation in experiment [4] and in experiment [15] were 36% (active) and 64.8% (active), respectively.

Regarding `O=C(Nc1cnn(C23CC4CC(CC(C4)C2)C3)c1)c1cnn2cccnc12`, the outcome in [1], in experiment [2], in experiment [5], in [6], in [7] and in [8] was inactive. Also, the result in experiment [9], in [10], in experiment [11], in experiment [12], in experiment [13] and in experiment [14] was inactive. The outcome in [16] and in experiment [17] was inactive. Moreover, the potentiation is 27% (active) in experiment [3], 61% (active) in experiment [4] and 71.9% (active) in experiment [15].

In the case of `Cc1cc(NC(=O)CCN2CCN(Cc3ccccc3)CC2)ccc1Br`, the outcome in [1], in experiment [2], in experiment [4], in experiment [5], in experiment [6] and in experiment [7] was inactive. The result in [8], in [9], in experiment [10], in experiment [11], in experiment [12] and in [13] was inactive. For the same compound, the result in [14], in [15], in [16] and in experiment [17] was inactive. The potentiation in [3] is 18% (active).

As to `COc1ccc(/C=C(\C#N)C(=O)N2CCOCC2)cc1Br`, the outcome in experiment [1], in experiment [2], in [3], in experiment [5], in [6] and in experiment [7] was inactive. Further, the result in [8], in experiment [9], in experiment [10], in [11], in experiment [12] and in experiment [13] was inactive. Moreover, the result in [14], in experiment [16] and in experiment [17] was inactive. Also, the potentiation was 17% (active) in experiment [4] and 20.4% (active) in [15].
